Laboratory results: PubChem BioAssay (Tox21)
Results filed as inconclusive are left out. The source made the active and inactive calls. Unless noted, calls come from the whole dose curve; as a rule, active = well fitted curve in the direction sought with a large enough effect in the repeat runs; inconclusive = weak or mixed curves; inactive = no such curve, though single readings can be large; an effect the other way counts as inactive or inconclusive.

Assays:
[1] = qHTS assay to identify small molecule agonists of the peroxisome proliferator-activated receptor delta (PPARd) signaling pathway - cell viability counter screen (AID 743211); note: nearly all actives have a fitted effect of over 55% in size
Procedure, shortened: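 Tox21 library compounds, delivered in DMSO, were incubated 17 h with PPARd-bla HEK293H cells; cytotoxicity was taken from CellTiter-Glo luminescence read 30 min after reagent addition.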

[2] = biological target: Peroxisome proliferator-activated receptor delta (Homo sapiens) (UniProt Q03181); test: qHTS assay to identify small molecule agonists of the peroxisome proliferator-activated receptor delta (PPARd) signaling pathway (AID 743212; calls by dose curve)
Chain of Peroxisome proliferator-activated receptor delta (Homo sapiens) (Q03181 whole entry, looked up): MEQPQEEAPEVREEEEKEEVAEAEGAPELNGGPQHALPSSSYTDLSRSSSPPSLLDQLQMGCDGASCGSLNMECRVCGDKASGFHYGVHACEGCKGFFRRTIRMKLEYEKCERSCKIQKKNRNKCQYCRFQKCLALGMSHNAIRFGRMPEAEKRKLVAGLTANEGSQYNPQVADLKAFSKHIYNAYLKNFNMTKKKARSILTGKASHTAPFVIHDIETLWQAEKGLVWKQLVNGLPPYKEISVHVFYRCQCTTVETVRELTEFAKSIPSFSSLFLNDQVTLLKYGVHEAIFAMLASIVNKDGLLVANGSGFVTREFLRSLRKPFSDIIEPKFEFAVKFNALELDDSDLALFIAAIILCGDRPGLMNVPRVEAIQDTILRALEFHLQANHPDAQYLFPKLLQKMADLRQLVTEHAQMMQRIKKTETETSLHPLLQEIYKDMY
Procedure, shortened: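 GeneBLAzer PPARd UAS-bla HEK293H cells (beta-lactamase reporter under UAS control), plated and rested 5 h at 37 C, then exposed to compounds in DMSO at 37 C; LiveBLAzer B/G FRET substrate added, 2 h room temperature, fluorescence read.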

[3] = qHTS assay to identify small molecule antagonists of the peroxisome proliferator-activated receptor delta (PPARd) signaling pathway - cell viability counter screen (AID 743213); note: nearly all actives have a fitted effect of over 50% in size
Procedure, shortened: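 Same-well viability: cells pre-incubated 5 h, dosed with compound plus 300 nM L165041, kept 17 h at 37 C, FRET substrate 2 h RT, then CellTiter-Glo 30 min RT and luminescence.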

[4] = biological target: Peroxisome proliferator-activated receptor delta (Homo sapiens) (UniProt Q03181); test: qHTS assay to identify small molecule antagonists of the peroxisome proliferator-activated receptor delta (PPARd) signaling pathway (AID 743215; active = well fitted inhibition curve with a large enough effect in the signal ratio in the repeat runs, not every such curve was filed as active; the % refers to the signal ratio;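 note: cells stimulated with agonist L165041 at 300 nM final during compound exposure; series mostly up to about 62 µM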)
Procedure, shortened: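 PPARd UAS-bla HEK293H cells were pre-incubated 5 h at 37 C, then given test compounds in DMSO plus agonist L165041 (300 nM final). After 17 h at 37 C, beta-lactamase FRET substrate was added; fluorescence read after 2 h at room temperature.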

[5] = biological target: Bile acid receptor (Homo sapiens) (UniProt Q96RI1); test: qHTS assay to identify small molecule antagonists of the farnesoid-X-receptor (FXR) signaling pathway (AID 743217; active = well fitted inhibition curve with a large enough effect in the signal ratio in the repeat runs, not every such curve was filed as active; the % refers to the signal ratio)
Chain of Bile acid receptor (Homo sapiens) (Q96RI1 whole entry, looked up): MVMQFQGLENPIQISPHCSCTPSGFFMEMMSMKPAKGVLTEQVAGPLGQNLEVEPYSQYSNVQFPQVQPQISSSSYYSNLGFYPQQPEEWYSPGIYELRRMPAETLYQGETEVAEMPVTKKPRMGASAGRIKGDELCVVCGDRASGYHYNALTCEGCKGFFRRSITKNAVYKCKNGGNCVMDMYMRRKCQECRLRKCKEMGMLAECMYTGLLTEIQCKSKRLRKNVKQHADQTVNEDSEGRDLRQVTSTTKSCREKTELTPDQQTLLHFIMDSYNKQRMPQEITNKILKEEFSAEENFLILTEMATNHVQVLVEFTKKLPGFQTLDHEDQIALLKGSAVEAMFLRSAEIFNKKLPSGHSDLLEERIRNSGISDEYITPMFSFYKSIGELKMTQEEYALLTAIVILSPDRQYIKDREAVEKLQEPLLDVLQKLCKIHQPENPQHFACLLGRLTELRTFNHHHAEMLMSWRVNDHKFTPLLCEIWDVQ
Procedure, shortened: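 FXR-UAS-bla HEK 293T cells pre-incubated 5 h at 37 °C, then exposed to compounds with chenodeoxycholic acid (50 uM final) for 16 h at 37 °C. Beta-lactamase reporter read by LiveBLAzer B/G FRET substrate fluorescence after 2 h at room temperature.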

[6] = qHTS assay to identify small molecule agonists of the farnesoid-X-receptor (FXR) signaling pathway - cell viability counter screen (AID 743218); note: nearly all actives have a fitted effect of over 45% in size; note: potency is the fitted concentration of half-maximal effect
Procedure, shortened: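 FXR-UAS-bla HEK 293T cells, plated 5 h at 37 C, were exposed to compounds for 16 h at 37 C. CellTiter-Glo was then added to the same wells as the bla readout; luminescence read after 30 min at room temperature.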

[7] = biological target: Bile acid receptor (Homo sapiens) (UniProt Q96RI1); test: qHTS assay to identify small molecule agonists of the farnesoid-X-receptor (FXR) signaling pathway (AID 743220; active = well fitted activation curve with a large enough effect in the signal ratio in the repeat runs, not every such curve was filed as active; the % refers to the signal ratio)
Procedure, shortened: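 Beta-lactamase reporter under UAS control in GeneBLAzer FXR HEK 293T cells (5000/well) measured with LiveBLAzer FRET substrate after 2 h at room temperature. Compound exposure lasted 16 h at 37C.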

[8] = qHTS assay to identify small molecule antagonists of the farnesoid-X-receptor (FXR) signaling pathway - cell viability counter screen (AID 743221; active = well fitted cell-killing curve with a large enough effect in the repeat runs, not every such curve was filed as active; note: nearly all actives have a fitted effect of over 50% in size)
Procedure, shortened: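 Cytotoxicity is taken from ATP luminescence (CellTiter-Glo, 30 min, room temperature) in FXR-bla HEK 293T cells previously incubated 16 h at 37 C with compound and chenodeoxycholic acid at 50 uM final.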

[9] = biological target: Vitamin D3 receptor (Homo sapiens) (UniProt P11473); test: qHTS assay to identify small molecule agonists of the vitamin D receptor (VDR) signaling pathway (AID 743222; calls by dose curve)
Chain of Vitamin D3 receptor (Homo sapiens) (P11473 whole entry, looked up): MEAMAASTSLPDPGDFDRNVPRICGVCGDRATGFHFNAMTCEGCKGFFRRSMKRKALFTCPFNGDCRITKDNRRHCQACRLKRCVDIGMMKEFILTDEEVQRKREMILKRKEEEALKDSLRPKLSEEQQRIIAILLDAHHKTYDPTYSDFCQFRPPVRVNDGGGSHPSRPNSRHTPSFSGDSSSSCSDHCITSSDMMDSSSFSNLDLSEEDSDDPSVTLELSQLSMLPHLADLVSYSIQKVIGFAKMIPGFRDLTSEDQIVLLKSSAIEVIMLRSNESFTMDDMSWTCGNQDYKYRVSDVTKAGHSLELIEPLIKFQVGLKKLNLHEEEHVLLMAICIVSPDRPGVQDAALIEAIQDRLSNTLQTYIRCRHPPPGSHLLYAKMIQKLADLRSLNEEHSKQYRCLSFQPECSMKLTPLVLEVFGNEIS
Procedure, shortened: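 VDR-bla cells were plated 4 h at 37C/5% CO2, then exposed to compounds in DMSO for 16 h. After LiveBLAzer B/G FRET substrate addition and 2 h at room temperature, beta-lactamase reporter fluorescence was read.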

[10] = biological target: Vitamin D3 receptor (Homo sapiens) (UniProt P11473); test: qHTS assay to identify small molecule antagonists of the vitamin D receptor (VDR) signaling pathway (AID 743223; active = well fitted inhibition curve with a large enough effect in the signal ratio in the repeat runs, not every such curve was filed as active; the % refers to the signal ratio)
Procedure, shortened: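 Quantitative HTS in VDR-bla reporter cells stimulated with 1alpha,25-dihydroxyvitamin D3, 3 nM final. Compound exposure 16 h, 37C, 5% CO2. Read-out: beta-lactamase FRET substrate fluorescence, 2 h RT.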
% is set by controls: 0 for no effect and ±100 for the full control effect.

CCCCCCCC/C=C\CCCCCCCC(=O)OCCCC
inactive: outcome [1] | outcome [2] | outcome [3] | outcome [4] | Potency [5] | Potency [6] | Potency [7] | outcome [8] | outcome [9]

CC(C)(C)OC(=O)c1ccc(O)cc1
inactive: outcome [1] | outcome [2] | outcome [3] | outcome [4] | Potency [5] | Potency [6] | Potency [7] | outcome [8] | outcome [9]

COc1ccc(Br)c(C)c1
inactive: outcome [1] | outcome [2] | outcome [3] | outcome [4] | Potency [5] | Potency [6] | outcome [8]

CCN1CCc2nc(N)oc2CC1
inactive: outcome [1] | outcome [2] | outcome [3] | outcome [4] | Potency [5] | Potency [6] | outcome [8]

CN(C)CCOCCO
inactive: outcome [1] | outcome [2] | outcome [3] | outcome [4] | Potency [5] | Potency [6]

O=C(O)CCSSCCC(=O)O
inactive: outcome [1] | outcome [2] | outcome [3] | outcome [4] | Potency [5] | Potency [6] | outcome [8] | outcome [9] | outcome [10]

CN(CCOc1ccc(NS(C)(=O)=O)cc1)CCc1ccc(NS(C)(=O)=O)cc1
inactive: outcome [1] | outcome [2] | outcome [3] | outcome [4] | Potency [5] | Potency [6] | Potency [7] | outcome [8]

O=C(CS(=O)Cc1ccco1)NC/C=C\COc1cc(CN2CCCCC2)ccn1 (stereo not drawn)
inactive: outcome [1] | outcome [2] | outcome [3] | outcome [4] | Potency [5] | Potency [6] | Potency [7] | outcome [8] | outcome [9] | outcome [10]

Cc1cccc2nccnc12
inactive: outcome [1] | outcome [2] | outcome [3] | outcome [4] | Potency [5] | Potency [6] | Potency [7] | outcome [8] | outcome [9] | outcome [10]

COCCOCCOCCOCCO
inactive: outcome [1] | outcome [2] | outcome [3] | outcome [4] | Potency [5] | Potency [6] | outcome [8]

C#CC(C)N(C)C(=O)Nc1ccc(Cl)cc1 (stereo not drawn)
inactive: outcome [1] | outcome [2] | outcome [3] | outcome [4] | Potency [5] | Potency [7] | outcome [8] | outcome [9]
active: Potency [6] 436 nM

O=C(c1ccc(O)cc1)c1ccc(O)c(O)c1O
inactive: outcome [1] | outcome [2] | outcome [3] | outcome [4] | Potency [5] | Potency [6] | Potency [7] | outcome [9] | outcome [10]

CCCC(=O)C(C)=O
inactive: outcome [1] | outcome [2] | outcome [3] | outcome [4] | Potency [5] | Potency [6] | outcome [9]

COC(=O)C1CC(=O)C(C(=O)OC)CC1=O (stereo not drawn)
inactive: activity change, negative = cytotoxicity [1] -4.27% [at 5.95 µM] | activation [2] 3.55% [at 5.95 µM] | viability change, negative = cytotoxic [3] -19.8% [at 6.26 µM] | ratio activity, negative = inhibition [4] -19.7% [at 6.26 µM] | viability change, negative = cytotoxic [6] 25% [at 5.95 µM] | activity change, negative = cytotoxicity [8] -3.4% [at 5.95 µM]

CC(C)NCC(O)COc1ccc(COCCOC(C)C)cc1 (stereo not drawn)
inactive: outcome [1] | outcome [2] | outcome [3] | outcome [4] | Potency [5] | Potency [7] | outcome [8] | outcome [9]

C=C(C)C(=O)OCC(C)(C)COC(=O)C(=C)C
inactive: outcome [1] | outcome [2] | outcome [3] | outcome [4] | Potency [6] | outcome [8]

CC(C)CCCCOC(=O)c1ccccc1C(=O)OCCCCC(C)C
inactive: outcome [1] | outcome [2] | outcome [3] | outcome [4] | Potency [6] | outcome [8]

CCOC(=O)[C@H](CCc1ccccc1)N[C@@H](C)C(=O)N1C(=O)N(C)C[C@H]1C(=O)O
inactive: outcome [1] | outcome [2] | outcome [3] | outcome [4] | Potency [6] | outcome [8]

CCCCCOC(=O)CCC
inactive: outcome [1] | outcome [2] | outcome [3] | outcome [4] | Potency [6] | outcome [8]

CCCCCCCCSCC
inactive: outcome [1] | outcome [2] | outcome [3] | outcome [4] | Potency [6] | outcome [8] | outcome [9]

CN1CCN(CC(=O)N2c3ccccc3C(=O)Nc3cccnc32)CC1
inactive: activity change, negative = cytotoxicity [1] -5.11% [at 5.95 µM] | activation [2] -1.15% [at 5.95 µM] | viability change, negative = cytotoxic [3] 18.4% [at 6.26 µM] | ratio activity, negative = inhibition [4] 1.31% [at 6.26 µM] | viability change, negative = cytotoxic [6] 9.72% [at 5.95 µM] | activity change, negative = cytotoxicity [8] -5.73% [at 5.95 µM] | activation [9] 2.22% [at 6.01 µM] | activity change, negative = inhibition [10] -1.37% [at 6.95 µM]

CCOc1cc(NC(C)=O)ccc1C(=O)OC
inactive: outcome [1] | outcome [2] | outcome [3] | outcome [4] | Potency [5] | outcome [8]

Cc1cc2cc3c(C)cc(=O)oc3c(C)c2o1
inactive: outcome [1] | outcome [2] | outcome [3] | outcome [4] | Potency [6] | outcome [8] | outcome [9]

COc1cc2c(cc1OC)C(=O)CC2
inactive: outcome [1] | outcome [2] | outcome [3] | outcome [4] | Potency [6] | outcome [8] | outcome [9]

COc1ccc(S(=O)(=O)N2c3ccc(Cl)cc3[C@@](O)(c3ccccc3Cl)[C@H]2C(=O)N2CCC[C@@H]2C(N)=O)cc1OC
inactive: outcome [1] | outcome [2] | outcome [3] | outcome [4] | Potency [6] | outcome [8] | outcome [9] | outcome [10]

CC(=O)NCCCCCC(=O)O
inactive: outcome [1] | outcome [2] | outcome [3] | outcome [4] | Potency [6] | outcome [8] | outcome [9]

Nc1ncnc(Nc2ccccc2)n1
inactive: outcome [1] | outcome [2] | outcome [3] | outcome [4] | Potency [6] | outcome [8] | outcome [9] | outcome [10]

C[C@H](CCC(=O)O)[C@H]1CC[C@H]2[C@@H]3C(=O)C[C@@H]4CC(=O)CC[C@]4(C)[C@H]3CC(=O)[C@]12C
inactive: outcome [1] | outcome [2] | outcome [3] | outcome [4] | Potency [6] | outcome [8] | outcome [9] | outcome [10]

COc1ccc(-c2cc(=O)c3c(O)cc(O[C@@H]4O[C@H](CO[C@@H]5O[C@@H](C)[C@H](O)[C@@H](O)[C@H]5O)[C@@H](O)[C@H](O)[C@H]4O)cc3o2)cc1O
inactive: outcome [1] | outcome [2] | outcome [3] | outcome [4] | Potency [6] | outcome [8] | outcome [9]
